The record followed here is PubChem BioAssay (NCI).

The panel holds about 83,000 compounds, 20% with a hit somewhere; the sample as a whole holds those more often.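 Negative percent growth values reflect cell death: -40 means 40% of the cells present at the start died, and -100 means all died.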 Values without a mark were called inactive. The source made the active and inactive calls. The calls were made as follows: active = growth percent below 10; inactive = the rest.

Test systems include NCI-H23 lung; NCI-H226 lung; NCI-H322M lung; HOP-62 NSCLC; NCI-H460 lung; HOP-92 NSCLC; NCI-H522 lung; A549/ATCC NSCLC; 786-0 renal; COLO 205 colon; DU-145 prostate; K-562 leukemia; MALME-3M melanoma; MDA-MB-231 breast; RXF 393 renal; SF-268 CNS; SF-295 CNS; SF-539 CNS; UACC-257 melanoma; M14 melanoma.
What all share (test): NCI-60 one-dose screen, 48 h (100 = growth as untreated, 0 = no growth, -100 = all killed)
Conditions in all cases: 10 µM unless noted

On to `Cc1oc(-c2ccccc2Cl)cc1C(=O)Nc1ccc(S(N)(=O)=O)cc1`, for which the growth with NCI-H23 lung is 96.4%; in the test on NCI-H226 lung it was 96.1%; with NCI-H322M lung, 102%; in the test on HOP-62 NSCLC, 105%; in the test on NCI-H460 lung, 107%; with HOP-92 NSCLC it was 107%. Also, the growth with NCI-H522 lung is 97.3%; in the test on A549/ATCC NSCLC it was 105%; in the test with 786-0 renal it was 103%; in the test on COLO 205 colon, 116%; in the test on DU-145 prostate, 104%; in the test on K-562 leukemia it was 96.3%. Further, the growth is 98.6% with MALME-3M melanoma; 93.3% in the test with MDA-MB-231 breast; 111% in the test on RXF 393 renal; 104% in the test on SF-268 CNS; 104% with SF-295 CNS; 95.4% in the test with SF-539 CNS. The growth with UACC-257 melanoma was 95%; with M14 melanoma, 93.8%.
Consider `O=C(/C=C/c1cccc2ccccc12)Nc1ncc(Cc2ccccc2)s1`, for which the growth with NCI-H23 lung was 22.1%; in the test with NCI-H226 lung, 28.4%; with NCI-H322M lung, 12.5%; with HOP-62 NSCLC, 28.7%; in the test with NCI-H460 lung it was 2.17% (active); with HOP-92 NSCLC, 70.3%. In addition, the growth is 34.5% in the test with NCI-H522 lung; 19.5% with A549/ATCC NSCLC; 34.3% with 786-0 renal; 12.1% in the test with COLO 205 colon; 21.2% with DU-145 prostate; 8.6% (active) with K-562 leukemia. For the same compound, the growth in the test with MALME-3M melanoma is 21.7%; in the test with MDA-MB-231 breast, 25%; in the test with RXF 393 renal, -10% (active); with SF-268 CNS, 50.8%; with SF-295 CNS, -40.1% (active); in the test with SF-539 CNS, -24.4% (active). Also, the growth with UACC-257 melanoma was 60.8%; in the test on M14 melanoma, -21.3% (active).
As for `N#CC1=C(N)Oc2ccc3ccccc3c2C1c1ccccc1Cl` (stereo not given), the growth in the test with NCI-H23 lung is 61.6%; with NCI-H226 lung, 70.8%; in the test with NCI-H322M lung it was 74.9%; with HOP-62 NSCLC, 38.7%; with NCI-H460 lung, 20.4%; with HOP-92 NSCLC, 69.1%. For the same compound, the growth with NCI-H522 lung is 34.4%; in the test with A549/ATCC NSCLC it was 53%; with 786-0 renal it was 42.4%; in the test on COLO 205 colon it was 39.3%; in the test on DU-145 prostate it was 73.3%; in the test with K-562 leukemia it was 13.2%. The growth in the test with MALME-3M melanoma was 46.2%; with MDA-MB-231 breast, 51.3%; in the test with RXF 393 renal it was 58.7%; in the test with SF-268 CNS it was 57.7%; in the test on SF-295 CNS, 11.7%; in the test with SF-539 CNS it was 35%. The growth is 66.7% in the test on UACC-257 melanoma and 13.4% with M14 melanoma.
As to `Cc1cc2nc3c4cc(O)ccc4n(CCN(C)C)c3nc2cc1C`, the growth in the test on NCI-H23 lung was -35.3% (active); in the test with NCI-H226 lung, -24.6% (active); with NCI-H322M lung, -11% (active); in the test with HOP-62 NSCLC, 3.06% (active); with NCI-H460 lung, 3.73% (active); in the test on HOP-92 NSCLC, 21.1%. In addition, the growth in the test with NCI-H522 lung was -13.5% (active); in the test on A549/ATCC NSCLC, -32.7% (active); in the test on 786-0 renal, 5.67% (active); with COLO 205 colon it was -40.6% (active); with DU-145 prostate, 6.38% (active); in the test on K-562 leukemia, 7.53% (active). For the same compound, the growth in the test with MALME-3M melanoma was -61.6% (active); in the test on MDA-MB-231 breast, -5.62% (active); in the test on RXF 393 renal, -54% (active); in the test on SF-268 CNS, 9.22% (active); in the test with SF-295 CNS, -19.8% (active); with SF-539 CNS, -13.1% (active). Also, the growth was -15.1% (active) in the test on UACC-257 melanoma and -33.7% (active) with M14 melanoma.
Take `C=C(C)[C@@H]1CC[C@]2(C=NCCCNCCCCNCCCN)CC[C@]3(C)[C@H](CC[C@@H]4[C@@]5(C)CCCNC(C)(C)[C@@H]5CC[C@]43C)[C@@H]12`: the growth is 82.5% in the test with NCI-H23 lung; 80.1% with NCI-H226 lung; 100% in the test on NCI-H322M lung; 92.9% with HOP-62 NSCLC; 91.7% in the test on NCI-H460 lung; 92.4% in the test with HOP-92 NSCLC. Moreover, the growth is 99.6% in the test with NCI-H522 lung; 88.8% in the test on A549/ATCC NSCLC; 107% with 786-0 renal; 79.1% in the test on COLO 205 colon; 101% in the test with DU-145 prostate; 20.1% in the test on K-562 leukemia. The growth with MALME-3M melanoma is 103%; with MDA-MB-231 breast, 104%; with RXF 393 renal it was 110%; with SF-268 CNS, 102%; in the test with SF-295 CNS it was 91.2%; in the test with SF-539 CNS, 95.3%. Moreover, the growth in the test with UACC-257 melanoma was 107%; with M14 melanoma, 98.5%.
Regarding `O=C1/C(=C\c2ccco2)SC(=S)N1CCc1ccc(O)cc1`, the growth with NCI-H23 lung is 101%; with NCI-H226 lung, 101%; in the test on NCI-H322M lung, 90.6%; in the test on HOP-62 NSCLC it was 98.1%; with NCI-H460 lung, 106%; in the test on HOP-92 NSCLC, 61.2%. Besides, the growth in the test with NCI-H522 lung was 68.9%; in the test with A549/ATCC NSCLC, 99.7%; in the test with 786-0 renal it was 99.4%; with COLO 205 colon, 126%; in the test with DU-145 prostate it was 67.8%; in the test on K-562 leukemia, 84.8%. In addition, the growth in the test with MALME-3M melanoma was 82%; with MDA-MB-231 breast, 80.5%; with RXF 393 renal it was 98.3%; with SF-268 CNS, 94.8%; in the test with SF-295 CNS, 105%; with SF-539 CNS, 88.5%. Further, the growth with UACC-257 melanoma is 90.1%; in the test on M14 melanoma it was 96%.
In the case of `Cc1ccc(C)c2c1CCC2C(C)C` (stereo not given), the growth is 91.9% in the test with NCI-H23 lung; 98.6% in the test with NCI-H226 lung; 97.9% in the test on NCI-H322M lung; 101% in the test with HOP-62 NSCLC; 105% in the test on NCI-H460 lung; 93.6% with HOP-92 NSCLC. For the same compound, the growth with NCI-H522 lung is 94.8%; in the test on A549/ATCC NSCLC, 87.2%; with 786-0 renal, 98.7%; with COLO 205 colon it was 104%; in the test on DU-145 prostate, 103%; in the test on K-562 leukemia, 90.4%. The growth was 101% with MALME-3M melanoma; 99.6% with MDA-MB-231 breast; 112% with RXF 393 renal; 96.8% with SF-268 CNS; 102% in the test on SF-295 CNS; 97.5% in the test on SF-539 CNS. Also, the values for the growth in the test on UACC-257 melanoma and in the test with M14 melanoma were 89.6% and 95%, respectively.
`COc1cc(-c2cc3ncccc3c3nc(OCCN(C)C)c4cccnc4c23)cc(OC)c1OC`: the growth is 13.4% with NCI-H23 lung; -5.43% (active) in the test on NCI-H226 lung; 17.9% in the test on NCI-H322M lung; -45.6% (active) with HOP-62 NSCLC; -50.8% (active) in the test on NCI-H460 lung; -8.69% (active) in the test with HOP-92 NSCLC. The growth in the test on NCI-H522 lung was 7.46% (active); in the test with A549/ATCC NSCLC it was -37.7% (active); in the test on 786-0 renal it was -88.5% (active); in the test on COLO 205 colon, 3.65% (active); in the test with DU-145 prostate, 1.52% (active); in the test with K-562 leukemia, 7.73% (active). The growth with MALME-3M melanoma is 8.86% (active); with MDA-MB-231 breast, 20.2%; in the test on RXF 393 renal it was -72.1% (active); in the test with SF-268 CNS, 23.1%; in the test on SF-295 CNS it was 9.6% (active); in the test with SF-539 CNS, 17.9%. The results for the growth in the test with UACC-257 melanoma and in the test on M14 melanoma were 15.1% and 23%, respectively.
